Shown are actives, neighbours in structure and some others; about 3.1% of the full set was active somewhere.
Tau ThT inhib = blocks human tau fibril formation measured by thioflavin T. P10636. 2.1% of 270,000 active. AID 1460. Potency, µM (titrated, usually from 57.4 µM), without a hit: at the top dose activity, negative = inhibition, actives largely listed as inhibitors. recombinant tau K18 P301L, heparin-induced fibrillization, ThT fluorescence; also: nearly all actives have a fitted effect of over 55% in size
Target sequence (P10636 561-689 P618L limits assumed): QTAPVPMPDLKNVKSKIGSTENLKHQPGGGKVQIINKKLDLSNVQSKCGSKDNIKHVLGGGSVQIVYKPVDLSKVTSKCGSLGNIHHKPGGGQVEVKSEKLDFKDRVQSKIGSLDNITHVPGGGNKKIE
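Recombinant human tau K18 fragment […] carrying P301L, 15 uM unlabeled plus 0.24 uM Alexa 594-labeled, was fibrillized with 20 uM heparin in 100 mM sodium acetate pH 7 for 6 hr at 37 C; 30 uM ThT fluorescence read after 1 hr.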
TRb SRC2 PPI = TRbeta-SRC2 interaction inhibition | TRbeta-SRC2 peptide binding, fluorescence polarization; receptor liganded with 1 µM T3 | 0.065% of 280,000 active | AID 1469 | Potency, µM (highest dose often 106 µM), for inactives: top-dose activity change, negative = inhibition, hits mostly inhibitors | P10828;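 also: plate controls were bound peptide for no effect and peptide without receptor for full effect; nearly all actives have a fitted effect of over 50% in size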
Target sequence (P10828 whole entry, looked up): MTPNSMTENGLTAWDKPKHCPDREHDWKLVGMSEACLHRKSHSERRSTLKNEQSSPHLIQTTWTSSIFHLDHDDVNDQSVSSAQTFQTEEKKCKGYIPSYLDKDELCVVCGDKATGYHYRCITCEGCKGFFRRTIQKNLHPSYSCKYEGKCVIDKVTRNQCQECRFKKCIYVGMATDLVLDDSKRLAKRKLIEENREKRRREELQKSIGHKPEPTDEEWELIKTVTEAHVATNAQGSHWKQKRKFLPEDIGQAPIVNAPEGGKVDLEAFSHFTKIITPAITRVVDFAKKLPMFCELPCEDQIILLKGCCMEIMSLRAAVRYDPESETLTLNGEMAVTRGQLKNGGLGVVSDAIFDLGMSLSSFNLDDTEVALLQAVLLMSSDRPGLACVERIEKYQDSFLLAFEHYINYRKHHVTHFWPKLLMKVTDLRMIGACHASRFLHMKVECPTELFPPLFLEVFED
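Binding of a 20-amino-acid Texas Red SRC2 peptide (20 nM) to TRb ligand-binding domain (0.6 uM) with agonist T3 at 1 uM was followed by fluorescence polarization after a 5 hr room-temperature incubation.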
Tau FP inhib = tau fibrillization inhibition (FP); P10636; K18 P301L tau heparin fibrillization, Alexa594 FP, 6 h; Potency, µM (top dose mostly 57.7 µM), inactives show top-dose activity, negative = inhibition, actives largely listed as inhibitors; 0.39% of 280,000 active; AID 1468; also: nearly all actives have a fitted effect of over 55% in size
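Steps: dispense K18 P301L tau (15 uM plus 0.24 uM Alexa 594 tracer, final) in pH 7 sodium acetate; add compound; add heparin (20 uM final); incubate 6 hr, 37 C; add ThT (30 uM final); after 1 hr ambient, read FP.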
TR SRC2 fluor cs = Texas Red fluorescence interference in TRb-SRC2 counter-screen. TRb/SRC2 Texas Red total fluorescence interference. Potency, µM (doses to about 106 µM), inactives show at the top dose fluorescence change, negative = quenching. 0.29% of 280,000 active; active = well fitted curve in either direction with a large enough effect; inconclusive = small, poorly fitted or top-dose-only effect
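Human TRb ligand-binding domain at 0.6 uM with 20 nM Texas Red SRC2 peptide in Tris buffer containing 1 uM T3 and 5% DMSO, incubated with compound 5 h at ambient temperature. Total fluorescence (555/632 nm) calculated as parallel + 2 × perpendicular.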
Tau fluor counter = counter-screen for tau fibril formation inhibitors. Potency, µM (titrated, usually from 57.7 µM), without a hit: at the highest dose activity change, negative = decrease. tau K18 P301L (four-repeat tau fragment) Alexa594 fluorescence, heparin fibrillization. 0.93% of 280,000 active; also: nearly all actives have a fitted effect of over 55% in size
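Human K18 P301L tau (15 uM unlabeled plus 0.24 uM Alexa 594-labeled, final) in 100 mM sodium acetate pH 7 was mixed with compound and 20 uM heparin and incubated 6 hr at 37 C.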
GoLoco inh red = RGS12 GoLoco-Gai1 interaction inhibition; P63096; Gai1:RGS12 GoLoco peptide FP, rhodamine, 10 min; Potency, µM (highest dose often 61.6 µM), for inactives: at the top dose activity, negative = inhibition, most hits filed as inhibitors; 0.44% of 230,000 active; AID 880; active = well fitted inhibition curve with a large enough effect, not every such curve was filed as active; inactive = no such curve, though single readings can be large or run the other way; also: nearly all actives have a fitted effect of over 30% in size
* = called active by the depositor; ? = inconclusive; / = not tested or not shown; [ ] = remark or other dose. Unless noted, calls follow the shape of the dose curve; as a rule, active = well fitted curve in the direction sought with a large enough effect; inconclusive = small, poorly fitted or top-dose-only effect, or another doubt; inactive = no such curve, though single readings can be large; an effect the other way counts as inactive or inconclusive. Unless noted, % is scaled to controls: 0 for no effect and ±100 for the full control effect; potency is read from the fitted curve at half-maximal effect.

SMILES	Tau ThT inhib	TRb SRC2 PPI	Tau FP inhib	TR SRC2 fluor cs	Tau fluor counter	GoLoco inh red
Cc1ccc2occ(CC(=O)Nc3ccc(S(=O)(=O)N4CCC(C)CC4)cc3)c2c1	5%	4%	8.9µM*	-17%	?	/
N#CCC(=O)Nc1ccc(C(=O)OCC(=O)Nc2ccccc2Sc2ccccc2)cc1	-15%	11%	28µM*	3%	?	24%
COc1ccc(OC)c(/C=C2\SC(=S)N(C(C(=O)O)c3ccccc3)C2=O)c1 (centres undefined)	16µM*	2%	-12%	-1%	-15%	27%
COC(=O)CCc1sc(Nc2ccc(OC)cc2)nc1-c1ccc(OC)cc1	?	3%	10%	-21%	18µM*[quencher]	/
O=C(Nc1ccc(F)cc1F)Nc1ccc(F)cc1F	-1%	-1%	-5%	-2%	-3%	10%
C=CCOc1c(Cl)cc(CNc2ccc(N(C)C)cc2)cc1OC	10%	9%	0%	-2%	1%	22µM*
Cn1nc(C(=O)NCc2ccccc2Cl)c2c1-c1ccccc1S(=O)(=O)C2	-5%	-28%	2%	100µM*[quencher]	-2%	/
N#CC1=C(N)Oc2c(O)cc3ccccc3c2C1c1ccsc1 (centres undefined)	?	5%	?	10%	16µM*[quencher]	4%
CCOC(=O)Nc1ccc2c(c1)Nc1ccccc1S2	7.9µM*	-14%	-13%	-1%	14µM*[quencher]	-3%
O=C(O/N=C\c1ccc(N2CCCCC2)c([N+](=O)[O-])c1)c1ccc(Cl)cc1Cl	5µM*	-7%	-2%	0%	-25%	8%
COc1cc(CNCc2ccccn2)ccc1OCc1ccc(Cl)c(Cl)c1	-14%	1%	-2%	-5%	-15%	10%
O=C(Cn1nc(C(F)F)cc1C(F)F)NNC(=S)Nc1ccc([N+](=O)[O-])cc1	?	2%	0%	-4%	?	-4%
CCOc1ccc(NC(=S)Nc2ccc3nsnc3c2)cc1	2.5µM*	-7%	?	-5%	14µM*[quencher]	4%
CCOc1ccc(NC2C=CS(=O)(=O)C2)cc1 (centres undefined)	35µM*	-18%	0%	3%	-17%	-3%
COCCCNC(=O)CN1C(=O)c2c(c3ccccc3n2C)C1c1ccc(OC)cc1 (centres undefined)	?	-14%	-10%	0%	-4%	/
C[C@]1(c2ccccc2)O[C@@H]2C[C@@H]3[C@@H]4CCC5=CC(=O)C=C[C@@]5(C)[C@]4(F)[C@H](O)C[C@]3(C)[C@@]2(C(=O)CO)O1	/	/	/	/	/	4%[14.2 µM]
O=C(NC1=NCCS1)c1ccc(Cl)c(S(=O)(=O)N2CCCC2)c1	-11%	-3%	3%	-4%	-17%	6%
C=CCNc1nc(Nc2ccc([N+](=O)[O-])cc2)nc(N2CCCC2)n1	?	-1%	-14%	-2%	?	5%
Oc1ccccc1/C=N/Nc1cccc2cccnc12	?	3%	15%	-3%	13µM*[quencher]	3%
O=C(/C=C/c1ccco1)NC(=S)Nc1ccc(Cl)cn1	22µM*	18%	-3%	?	?	102%
O=C(Nc1nnc(S(=O)(=O)N2CCN(c3ccc(F)cc3)CC2)s1)c1ccc(Cl)cc1	?	2%	-8%	?	-22%	/
CCOc1ccc(CCNC(=O)CCSCc2cccc(Cl)c2)cc1OCC	-13%	1%	5%	-1%	-15%	/
CCCN1C(=O)/C(=C/c2c(N3CCNC(=O)C3CC(=O)OCC)nc3c(C)cccn3c2=O)SC1=S (centres undefined)	13µM*	8%	-12%	3%	3%	130%
COC(=O)C/C=C/C(C)C(OCc1cccc(Br)c1)C(C)C(OC)C1CCCCC1 (centres undefined)	-13%[11.5 µM]	3%[11.2 µM]	-6%[11.6 µM]	1%[11.2 µM]	-7%[11.6 µM]	/
COc1cccc(CC(=O)Nc2ccc3nc(Nc4cccc(C(F)(F)F)c4)cc(C)c3c2)c1	?	5%	?	-2%	7.1µM*[quencher]	/
SMILES	Tau ThT inhib	TRb SRC2 PPI	Tau FP inhib	TR SRC2 fluor cs	Tau fluor counter	GoLoco inh red
CN(c1ccc(O)cc1)c1nc(-c2ccccc2)cs1	?	-3%	?	-6%	16µM*[quencher]	9%
Cc1ccc(-c2noc(CN(C(=O)CCCCCN3C(=O)c4ccccc4C3=O)C(C)C)n2)cc1	-14%	7%	4%	4%	-11%	1%
C/C(=N\Nc1ccc([N+](=O)[O-])cc1)c1ccc(C#N)cc1	?	?	-1%	?	?	1%
NS(=O)(=O)c1ccc(NC(=O)COC(=O)c2cn(-c3ccccc3)nc2-c2ccccc2)cc1	0%	-3%	11µM*	-2%	?	-1%
CCN1C(=O)C(CC(=O)Nc2ccc(F)cc2)N(CCc2ccc(OC)cc2)C1=S (centres undefined)	7%	4%	?	-3%	?	11%
CCC(C)NC(=O)c1ccccc1NC(=O)C(C)N(c1ccccc1)S(C)(=O)=O (centres undefined)	4%	-26%	0%	1%	-6%	-1%
CN(C)/C=C1/C=C(c2ccccc2)OC1=O	40µM*	-2%	?	-6%	-23%	12%
O=C(N/N=C/c1cc(Cl)cc([N+](=O)[O-])c1O)c1cc(-c2ccccn2)nc2ccccc12	8.9µM*	1%	5%	5%	?	24%
Oc1ccc(-c2csc(-c3ccccc3)n2)cc1O	10µM*	4%	-2%	-6%	16µM*[quencher]	-6%
CCOc1cc(-c2nc(-c3ccc(Br)cc3)no2)cc(OCC)c1OCC	-6%	-3%	-8%	-4%	-13%	/
Cn1c(N)c(C(=O)CSc2nnc(-c3ccccc3F)n2N)c(=O)n(C)c1=O	?	-1%	1%	2%	-5%	-4%
CCNC1=C(Cl)C(=O)c2ccccc2C1=O	18µM*	1%	-4%	-11%	?	21%
Cc1cc(NC(=O)c2ccc([N+](=O)[O-])o2)ccc1NC(=O)c1ccco1	14µM*	-1%	4%	-3%	-20%	-3%
O=C(N/N=C/c1cn(-c2ccccc2)nc1-c1cc2ccccc2o1)c1c[nH]c2ccccc12	3%	13%	14µM*	-1%	?	24%
COc1ccc(/C=C/c2nc(N)nc(-c3ccccc3O)n2)cc1OC	?	11%	20µM*	-4%	?	6%
COc1ccc(-c2c(-c3ccc(O)cc3O)n[nH]c2C(F)(F)F)cc1	-17%	2%	5%	-2%	11µM*[quencher]	-7%
O=c1c(=Nc2ccccc2O)c(=O)c2ccccc12	10µM*	-14%	?	3%	-13%	4%
COc1ccccc1C(=O)NC(=S)/C=C1/N(C)c2ccccc2C1(C)C	2%	-5%	4%	-1%	2%	135%
CC(=O)C1=C(c2ccc(F)cc2)N(C(C)=O)n2c(nnc2C2CCCCC2)S1	?	-3%	-15%	-1%	-13%	/
CCN(CC)CCNc1cc(C)nc2c1C(=O)C(=O)C=C2N1CCCCC1	8.9µM*	-4%	?	-1%	-27%	2%
O=C(Nc1cc(C(F)(F)F)ccc1O)Nc1cc(C(F)(F)F)ccc1O	/	6%	/	3%	/	/
COc1ccccc1/C=N/NC(=O)C1=NNC(c2ccccc2)(c2ccccc2)C1	?	2%	-2%	2%	-12%	4%

Screening data as filed in PubChem BioAssay.
